# NPC1 promoter act: activates the NPC1 promoter | AID 485313 | Potency, µM (series often up to 9.22 µM), for the others: at the top dose activation, most hits filed as activators | 320,000 tested, 2.4% active | Huh7 NPC1 promoter luciferase reporter, 24 h; note: % of control where 0% means no effect; nearly all actives have a fitted effect of over 60% in size
#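 Compounds in DMSO were transferred onto Huh7 NPC1-luciferase reporter cells pre-incubated 2 h; after 24 h at 37 °C, Amplite reagent was dispensed and luminescence recorded 10 min later.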
# ELG1 DNA repair: blocks ELG1-dependent DNA repair in HEK293T cells. HEK293T ELG1-luciferase reporter, luminescence, 16 h; DNA damage induced by 5-fluorouridine. Potency, µM (top dose mostly 46.1 µM), for the others: at the top dose activity change, negative = inhibition, hits mostly inhibitors. 330,000 tested, 2.3% active. AID 504467; note: % is set by controls: 0 for no effect and ±100 for the full control effect; nearly all actives have a fitted effect of over 55% in size
#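 Overnight (16 hr) co-exposure of 2,000 cells/well to 5-fluorouridine and compound at 37 °C preceded detection. Luciferase was quantified via ONE-Glo luminescence; loss of signal denotes inhibition.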
# ELG1 genotox: inducers of genotoxicity in HEK293T ELG1-luciferase cells | AID 504466 | Potency, µM (series often up to 46 µM), for inactives: at the top dose activity change, positive = activation, most hits filed as activators | 330,000 tested, 1.3% active | HEK293T ELG1-luciferase reporter, luminescence, 16 h; note: % of control where 0% means no effect; nearly all actives have a fitted effect of over 60% in size
#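 Genotoxicity was scored as increased ELG1-luciferase reporter signal, measured by ONE-Glo luminescence (30 min, room temperature). Compound or vehicle exposure of the HEK293T reporter cells lasted 16 hr at 37°C.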
# SMN2 splice enh: increases expression of the SMN2 splice variant; HEK293 SMN2-luciferase splicing reporter, luminescence, 30-36 h; Potency, µM (series often up to 46.1 µM), without a hit: at the highest dose activity change, positive = activation, actives largely listed as activators; 210,000 tested, 2.8% active; note: % of control where 0% means no effect; nearly all actives have a fitted effect of over 55% in size
#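 HEK293 cells carry an SMN2 minigene-luciferase reporter in which exon 7 inclusion puts luciferase in frame. Cells were seeded at 2000 cells/well, attached for 10-12 hours, then exposed to compounds for 30-36 hours at 37C before ONE-Glo luminescence.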
# FLuc modulator: counter-screen for miR-21 project: firefly luciferase inhibitors or activators | purified FLuc, Km substrates, luminescence inhibition | 360,000 tested, 6.9% active | Potency, µM (series often up to 57.5 µM), without a hit: at the highest dose activity change, negative = inhibition, usual class: inhibitors | P08659;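 note: plate controls were vehicle for no effect and reference inhibitor for full effect; nearly all actives have a fitted effect of over 55% in size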
# Target sequence (P08659 whole entry, looked up): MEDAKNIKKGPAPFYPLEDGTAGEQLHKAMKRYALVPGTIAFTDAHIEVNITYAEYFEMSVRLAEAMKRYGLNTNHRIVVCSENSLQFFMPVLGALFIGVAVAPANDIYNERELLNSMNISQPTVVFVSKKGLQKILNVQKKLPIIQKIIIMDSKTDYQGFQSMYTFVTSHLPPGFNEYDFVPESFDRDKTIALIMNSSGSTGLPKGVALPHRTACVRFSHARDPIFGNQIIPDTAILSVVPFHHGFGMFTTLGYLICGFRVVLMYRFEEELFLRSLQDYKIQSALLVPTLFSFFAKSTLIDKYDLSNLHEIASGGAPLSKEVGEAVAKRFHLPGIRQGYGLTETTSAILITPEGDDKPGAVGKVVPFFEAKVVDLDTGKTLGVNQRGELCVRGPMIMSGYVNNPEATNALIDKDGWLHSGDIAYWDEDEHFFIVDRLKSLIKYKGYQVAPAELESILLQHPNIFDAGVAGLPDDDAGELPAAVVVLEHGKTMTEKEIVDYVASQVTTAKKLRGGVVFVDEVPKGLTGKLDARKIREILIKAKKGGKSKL
#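 Purified P. pyralis luciferase, 10 nM final, with Km-level 10 uM D-luciferin and 10 uM ATP in 50 mM Tris acetate pH 7.5, 10 mM Mg acetate, 0.01% Tween-20, 0.05% BSA; 6-point qHTS titration about 60 µM downward; luminescence read.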
# Rab9 prom act: activators of Rab9 promoter | 320,000 tested, 2.8% active | Huh7 Rab9 promoter-luciferase reporter, luminescence, 24 h | Potency, µM (titrated, usually from 9.22 µM), without a hit: top-dose activation, negative = inhibition, most hits filed as activators; note: % of control where 0% means no effect; nearly all actives have a fitted effect of over 60% in size
#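 Steps: seed 1500 Huh7 Rab9-luc cells per well, rest 2 h at 37 °C; add compound in DMSO; incubate 24 h; add luciferase reagent, 10 min ambient; read luminescence.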
# * marks the source's active call; other numbers are inactive results; ? = inconclusive; nt = no result shown; [ ] = remark or other dose. Hits are enriched below; roughly 9.2% of the tested compounds scored in any of these assays. Calls come from the whole dose curve; as a rule, active = well fitted curve in the direction sought with a large enough effect; inconclusive = small, poorly fitted or top-dose-only effect, or another doubt; inactive = no such curve, though single readings can be large; an effect the other way counts as inactive or inconclusive. Potency is the fitted concentration of half-maximal effect.
SMILES,NPC1 promoter act,ELG1 DNA repair,ELG1 genotox,SMN2 splice enh,FLuc modulator,Rab9 prom act
O=C(CSc1nccn1Cc1ccco1)Nc1ccc(F)cc1,-3%,-4%,?,nt,-13%,3%
Cc1ccc(C)c(NS(=O)(=O)c2ccc(NC(=O)CSc3ccc(Cl)cc3)cc2)c1,3%,?,-4%,-15%,6%,0%
CC(C)(C)c1cc(NCCCn2ccnc2)n2ncc(-c3ccc(Cl)cc3)c2n1,22%,?,-4%,6%,27µM*,29%
O=C(O)c1ccc(-c2nnc(-c3cccc(Br)c3)o2)cc1,1.4µM*,?,?,nt,11µM*,1.6µM*
CCOCCN1CCN(c2c(CC)c(C)nc3cc(-c4cc(OC)cc(OC)c4)nn23)CC1,-8%,6.5µM*,-6%,-60%,-7%,1%
Nc1ncc(S(=O)(=O)NCc2ccccc2)cn1,nt,nt,nt,nt,-8%,nt
CN(C)/C=C/C(=O)c1cccc([N+](=O)[O-])c1,0%,23%,6%,8%,0%,-32%
O=C(O)/C=C\C(=O)Nc1ccc2c(c1)-c1ccccc1C2,nt,nt,nt,-6%[9.22 µM],nt,nt
CCOc1cc(/C=N/Nc2ncnc(Cl)c2N)ccc1O,16%,?,?,23%,11µM*,22%
COc1ccc(/C=C/c2ccncc2)cc1OC,0%,?,23µM*,10µM*,?,4%
O=C(N/N=C/c1ccncc1)c1ccccc1,3%,41%,6%,24%,?,-3%
Cc1ccc(-n2nc3ccc(NC(=O)c4cccc([N+](=O)[O-])c4C)cc3n2)cc1,-7%,?,8%,11%,?,-13%
CN(/N=C/c1ccncc1)C1=NCCN1,-3%,6%,0%,nt,-2%,8%
CCOC(=O)C1=C2NC(=O)c3ccccc3N2C(=O)C1,-2%,13%,0%,3%,-18%,1%
Cc1ccccc1NC(=O)c1c(NC(=O)C(F)(F)F)sc2c1CCCCC2,nt,nt,nt,-41%,11µM*,nt
CC(C)c1nnc(NC(=O)c2nc(S(=O)(=O)Cc3ccccc3F)ncc2Cl)s1,-44%,?,-5%,nt,1%,-52%
COCC(=O)N1CCC(Oc2ccc(C(=O)NCCc3ccncc3)cc2)CC1,-2%,0%,4%,-5%,-2%,-1%
Cc1cccc(C)c1Nc1c(-c2ccc(Cl)s2)nc2ncccn12,nt,nt,nt,-9%,-10%,nt
Cc1ccc(C2CC(C(F)(F)F)n3ncc(C(N)=O)c3N2)cc1 (centres undefined),7%,-15%,-1%,-10%,-10%,6%
O=S(=O)(c1ccc(Br)s1)N1CCNCC1,1%,-1%,1%,nt,0%,2%
CCn1cc(Br)c(C(=O)Nc2ccc(Cl)c(Cl)c2)n1,?,?,?,?,?,3.5µM*
CCSc1nnc(-c2c[nH]c3ccccc23)o1,3.2µM*,?,?,nt,19µM*,4µM*
Cc1ccc(C(=O)N2CCCc3ccccc32)c(F)c1F,2%,2%,0%,nt,-6%,-3%
Cn1c(SCC(=O)N2CCN(c3ccccc3)CC2)nnc1-c1c[nH]c2ccccc12,0%,10µM*,-17%,-56%,-3%,-5%
Cc1ccc(C(=O)N/N=C/c2ccc(OC(=O)c3ccccc3Cl)cc2)cn1,5%,?,2%,nt,-9%,5%
SMILES,NPC1 promoter act,ELG1 DNA repair,ELG1 genotox,SMN2 splice enh,FLuc modulator,Rab9 prom act
Cc1cc(NC(=O)OC2CCCCC2)ccc1[N+](=O)[O-],2.8µM*,?,22%,nt,7.6µM*,2.8µM*
COc1ccc(-c2csc3ncnc(N4CCN(c5ccccc5O)CC4)c23)cc1,-4%,?,-6%,nt,1%,-14%
CC12CCC(C(=O)NNc3ccccc3)(C(=O)C1=O)C2(C)C (centres undefined),-2%,-12%,12%,nt,-3%,-4%
CCn1c(C(=O)N2CCCC(C(=O)O)C2)cc2sccc21 (centres undefined),2%,-1%,0%,15%,-1%,-6%
Cc1cc(/C=N/NC(=O)c2ccc(O)cc2)c(C)n1CC(C)C,23%,?,?,nt,6µM*,?
COCc1ccc(C(=O)N(C)CC2CCCN(CCc3ccc(OC)cc3)C2)o1 (centres undefined),?,?,?,nt,17µM*,?
CCCc1cc(C(=O)Nc2ccc(OC)cc2[N+](=O)[O-])cs1,22%,?,12%,nt,12µM*,23%
CCOC(=O)c1sc(N/N=C/c2cccc(C)c2)nc1C,?,?,11%,20%,8.5µM*,?
O=C(COC(=O)c1ccc(O)cc1O)Nc1nnc(-c2ccccc2)o1,-8%,4%,3%,nt,?,-1%
CCOc1cc(NC(=S)Nc2ccccc2)c(OCC)cc1NC(=O)c1ccc(OC)cc1,-4%,?,-7%,-19%,4%,-2%
O=C(CCSc1ccccc1)NCCSCc1ccco1,3%,1%,-1%,nt,19µM*,0%
COc1ccc(NC(=O)C2CCCO2)c(OC)c1 (centres undefined),-1%,5%,0%,nt,-2%,17%
CCn1cc(C(=O)O)c(=O)c2cc(F)c(N3CCN(C(=O)Nc4ccccc4)CC3)cc21,-3%,?,-36%,18µM*,0%,2%
Cc1cc(C(=O)CSc2nnc(-c3ccncc3)n2-c2ccccc2)c(C)n1C,-2%,-21%,-3%,-11%,-6%,-6%
CC1CC1C(=O)OCC(=O)Nc1ccc(N=Nc2ccccc2)cc1 (centres undefined),3.2µM*,?,16µM*,13µM*,?,1.8µM*
O=C(Nc1ccc(O)cc1C(=O)O)c1cccc(Br)c1,2%,0%,-1%,-6%,21µM*,6%
COc1cc(/C=C2/C(=N)N3C(=NC2=O)SN=C3S(=O)(=O)C(C)C)ccc1OC(=O)c1ccco1,5%,18%,5%,nt,13µM*,0%
COc1cc(C)ccc1OCCCOc1ccccc1Br,?,?,?,3%,19µM*,1.4µM*
O=C(O)Cn1cc(/C=c2/sc3nc4ccccc4n3c2=O)c2ccccc21,-1%,?,0%,17%,11µM*,-3%
CCOC(=O)c1oc2ccccc2c1COC(=O)CNC(=O)c1cccc(C)c1,-4%,?,7%,nt,3%,-1%
CC(=O)Nc1cccc(NC(=O)Nc2cccc3ccccc23)c1,-3%,-9%,-2%,nt,-9%,1%
CCOc1ccc(N=C/C=C/c2ccccc2)c(O)c1,?,?,?,nt,8.5µM*,?

# Screens: PubChem, National Center for Advancing Translational Sciences (NCATS)
